Bioassay records (PubChem BioAssay)
HT1080-NT tox: kills 2HG-producing HT-1080-NT fibrosarcoma cells; HT-1080-NT fibrosarcoma viability, CellTiter-Glo ATP luminescence, 48 h; Potency, µM (doses to about 46.1 µM), without a hit: at the top dose activity, negative = less viability, hits mostly cytotoxic; hit rate 1.6% among 360,000; AID 686970;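 also: NT is the 2HG producing partner of a matched IDH1 knockdown line; potency is read from the fitted curve at half-maximal effect; 0% = DMSO-treated cells and -100% = media-only wells without cells; nearly all actives have a fitted effect of over 55% in size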
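Toxicity toward the 2HG-producing NT line was scored as %Activity, normalised to DMSO and no-cell wells, from CellTiter-Glo luminescence after 48 hours' treatment.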
TDP1 cell CPT: growth inhibition of DT40 Tdp1-/-;hTDP1 cells with camptothecin (screen for TDP1 inhibitors) | chicken DT40 Tdp1-/-;hTDP1 cells + 20 nM CPT, ATP luminescence, 48 h | Potency, µM (series often up to 46.2 µM), without a hit: top-dose activity change, negative = growth inhibition, usual class: inhibitors | hit rate 12% among 420,000; also: potency is read from the fitted curve at half-maximal effect; nearly all actives have a fitted effect of over 55% in size
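Cell growth measured by CellTiter-Glo luminescence after a minimum 48 h, 37 C compound exposure with 20 nM CPT in Tdp1-knockout DT40 cells stably expressing hTDP1, seeded 400/well; qHTS titration format.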
TDP1 cell noCPT: qHTS for Inhibitors of human tyrosyl-DNA phosphodiesterase 1 (TDP1): qHTS in cells in absence of CPT; DT40 Tdp1-/- hTDP1 cells, no CPT, ATP luminescence, 48 h; Potency, µM (top dose mostly 46.2 µM), for the others: top-dose activity change, negative = growth inhibition, actives largely listed as inhibitors; hit rate 15% among 420,000; also: potency is read from the fitted curve at half-maximal effect; nearly all actives have a fitted effect of over 55% in size
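Chicken DT40 Tdp1-/- cells stably complemented with human TDP1 were seeded at 400 cells/well with DMSO in place of 20 nM camptothecin. After compound pinning, cells grew at least 48 hr at 37 °C; viability read by CellTiter-Glo luminescence.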
HT1080 IDH1KD tx: kills HT-1080 cells with IDH1 knockdown; HT-1080 IDH1 knockdown viability, ATP luminescence, 48 h; Potency, µM (highest dose often 46.1 µM), for the others: top-dose activity, negative = toxicity, most hits filed as cytotoxic; hit rate 2% among 360,000; AID 686971;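 also: potency is read from the fitted curve at half-maximal effect; 0% = DMSO wells and -100% = cell-free medium wells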
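% activity derives from luminescence (CellTiter-Glo), normalised to DMSO and no-cell wells. HT-1080-IDH1KD cells, 750/well, had 48 h compound exposure at 37 °C.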
IL1B secr inh: blocks inflammasome-driven IL-1 beta release; hit rate 4.7% among 360,000; AID 743279; THP-1 LPS/ATP IL-1B secretion, AlphaLISA, 16 h; active compounds read low; activity change, % at 57.5 µM; in the data active = activity change below about -50%; inconclusive = mostly about -30% to -49%
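Secreted IL-1B measured by AlphaLISA bead assay after 16 h compound exposure of THP-1 cells; compounds (final up to 57.5 uM) added 1 h before LPS (250 ng/mL) and ATP (1.25 mM) stimulation; lower signal means less secretion.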
* marks the source's active call; other numbers are inactive results; i = inactive; ? = inconclusive; . = no result given; [ ] = another dose, or the depositor's remark. In the library only some 19% were active in any assay of this set; here they are far more common. Unless noted, calls follow the shape of the dose curve; as a rule, active = well fitted curve in the direction sought with a large enough effect; inconclusive = small, poorly fitted or top-dose-only effect, or another doubt; inactive = no such curve, though single readings can be large; an effect the other way counts as inactive or inconclusive. Unless noted, % is scaled to controls: 0 for no effect and ±100 for the full control effect.

SMILES	HT1080-NT tox	TDP1 cell CPT	TDP1 cell noCPT	HT1080 IDH1KD tx	IL1B secr inh
CCCCOC(=O)c1ccc(NC(=O)COC(=O)CN2C(=O)NC3(CCCC3)C2=O)cc1	5%	4%	7%	-1%	30
O=S(=O)(NCc1ccccc1)c1ccc(S(=O)(=O)N(Cc2ccccn2)C2CCCC2)cc1	?	?	18µM*	-3%[9.24 µM]	?
Clc1ccc(OCCOCCN2CCCCC2)c(Br)c1	10%	-4%	3%	5%	0
Cc1c(Cl)cccc1NC(=O)NN1CCN(C)CC1	-1%	?	2%	-7%	0
CC(=O)OCC(=O)C1(O)CCC2C3CC(C)C4=CC(=O)C=CC4(C)C3=CCC21C (configuration not stated)	3%	?	?	2%	-14
N#CC1=C(SCC(=O)c2ccc(Cl)cc2)NC2=C(C(=O)CCC2)C1c1ccco1 (configuration not stated)	18µM*	5.2µM*	5.8µM*	18µM*	-88*
NC1=NC[C@@H](Cc2ccc(O)cc2)N1CCCCC1CCCCC1	-21%	5.2µM*	3.7µM*	-27%	?
COc1ccc(-c2nc3scc(CCNS(=O)(=O)c4ccc(F)c(C(F)(F)F)c4)n3n2)cc1OC	.	15µM*	13µM*	.	.
O=C(NCCN1CCC(n2c(=O)[nH]c3ccccc32)CC1)c1ccc(F)c(C(F)(F)F)c1	?	?	26µM*	?	?
CCN1C(=O)[C@@H]2[C@@H](c3ccc(SC4CCCCC4)c(OC)c3)N3CCC[C@@]3(C(=O)OC)[C@@H]2C1=O	-1%	23µM*	?	-1%	-3
COc1ccc(Cl)cc1NC(=O)CN1CCc2ccccc2C1	-12%	-30%	-4%	9%	-81*
COc1ccccc1N(C)S(=O)(=O)c1ccc(C(=O)Nc2nnc(C)s2)cc1	0%	2%	-21%	-3%	-3
C[C@@H]1CN([C@@H](C)CO)S(=O)(=O)c2ccc(Br)cc2O[C@H]1CN(C)Cc1ccccc1F	?	15µM*	10µM*	?	-23
CCOC(=O)COc1ccccc1/C=C1\NC(=O)NC1=O	4%	9%	8%	25%	-91*
O=S(=O)(c1ccc(-c2csc(=Nc3ccc(F)cc3)n2CCCCCCO)cc1)N1CCCC1	.	2.9µM*	2.6µM*	.	.
CCC(c1nnnn1Cc1ccccc1)N(Cc1ccccc1)Cc1cc2cc(C)ccc2[nH]c1=O (configuration not stated)	.	11µM*	?	.	.
Cc1cc(OCC(=O)N(C)C2CCCCC2)ccc1Cl	3%	-1%	-21%	-16%	?
CCC(=O)c1ccc(OCC(=O)N2CCN(c3ncccn3)CC2)cc1	2%	-3%	2%	13%	11
CN(c1ccccc1C(=O)O)S(=O)(=O)c1ccc2[nH]c(=O)[nH]c2c1	11%	1%	-14%	0%	13
Cc1c(Cc2ccccc2)sc(/N=C/c2ccc3ccccc3c2)c1C(N)=O	2.9µM*	0.73µM*	0.82µM*	2.9µM*	44
C[n+]1cc(C(=O)N2CCCCC2)ccc1/C=C/c1c[nH]c2ccccc12	-5%	0%	-9%	-3%	11
CC(=O)Nc1cccc(Oc2nc(NCC3CC3)nc3ccsc23)c1	-22%	16µM*	21µM*	-29%	0
CN(CC(=O)Nc1ccc(Cl)c(C(F)(F)F)c1)C(=O)/C=C/c1ccco1	3%	18µM*	18µM*	-6%	i
COc1ccccc1NS(=O)(=O)c1ccc2oc(SCc3ccc(F)cc3)nc2c1	?	16µM*	16µM*	-28%	-6
N#CCCn1cc(/C=N/O)c(-c2ccc(Cl)cc2)n1	-2%	-16%	-6%	-25%	-23
SMILES	HT1080-NT tox	TDP1 cell CPT	TDP1 cell noCPT	HT1080 IDH1KD tx	IL1B secr inh
O=C(CSc1nc(=O)n(CCCN2CCOCC2)c2c1CCCC2)Nc1ccc(Cl)cc1	-21%	-22%	-16%	-22%	-17
COc1cc(-c2nc3n(n2)C(c2ccc(F)cc2)C(C(N)=O)=C(C)N3)cc(OC)c1OC (configuration not stated)	.	-15%	?	.	.
COc1ccc(CN2CCSCC2)c(C)c1C	16%	7%	-13%	10%	5
CCOC(=O)Cn1c(=O)c2c(nc(N3CCOCC3)n2C)n(C)c1=O	7%	-4%	-13%	14%	5
OC(Cn1ccnc1)c1ccc(Cl)cc1Cl (configuration not stated)	-3%	-19%	-16%	-3%	-5
O=C(Cn1cc(C(=O)c2ccco2)c2ccccc21)Nc1ccccc1	-9%	10µM*	12µM*	-27%	-11
Cc1c(C(=O)NC(C(C)C)C(C)C)cccc1[N+](=O)[O-]	-2%	-8%	-15%	1%	0
CCc1nc2c(OCc3ccccc3C(=O)OC)cccn2c1N(C)C(=O)c1ccncc1	13%	?	-23%	5%	23
CNc1nc(-c2c(C)n(C)c3ccc(OC)cc23)cs1	-1%	1%	-11%	-1%	25
CC1(C(=O)NS(=O)(=O)c2ccccc2C(F)(F)F)CCN1C(=O)CC1CCCC1 (configuration not stated)	20%	-12%	-6%	16%	6
CCN(C(=O)Cn1ncc2c(=O)oc3ccccc3c21)c1ccccc1F	.	-27%	?	.	.
Cc1cc(C)n(-c2nc(NC(C)(C)C)nc(NC(C)(C)C)n2)n1	10%	2.1µM*	1.8µM*	4%	14
NC(=O)C(c1ccc(F)cc1)c1ccc(C(=O)c2ccccc2)cc1 (configuration not stated)	-12%	?	-29%	-21%	-1
COc1ccc(-c2nc3nc(N)nn3cc2C)cc1F	-5%	-19%	0%	-15%	0
CC(C)(C)OC(=O)N1CCC(C(=O)N2CCC[C@H]2C(=O)O)CC1	5%	-3%	-1%	4%	9
O=C(c1cc2nc(-c3ccco3)cc(C(F)(F)F)n2n1)N1CCN(Cc2ccccc2)CC1	-11%	18µM*	?	-13%	-29
